Screens as filed in PubChem.
EBI2 block: antagonists of human EBI2 receptor; EBI2 beta-arrestin recruitment, luminescence, 7a,25-OHC stimulated; inhibition, % at 5 µM; actives 0.81% (n = 360,000); in the data active means inhibition above about 38%;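 further: enzyme fragment complementation signal reports receptor beta-arrestin coupling in cells; 0% = agonist plus DMSO wells and 100% = wells without agonist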
Target sequence (P32249 whole entry, looked up, the tested form may be a part): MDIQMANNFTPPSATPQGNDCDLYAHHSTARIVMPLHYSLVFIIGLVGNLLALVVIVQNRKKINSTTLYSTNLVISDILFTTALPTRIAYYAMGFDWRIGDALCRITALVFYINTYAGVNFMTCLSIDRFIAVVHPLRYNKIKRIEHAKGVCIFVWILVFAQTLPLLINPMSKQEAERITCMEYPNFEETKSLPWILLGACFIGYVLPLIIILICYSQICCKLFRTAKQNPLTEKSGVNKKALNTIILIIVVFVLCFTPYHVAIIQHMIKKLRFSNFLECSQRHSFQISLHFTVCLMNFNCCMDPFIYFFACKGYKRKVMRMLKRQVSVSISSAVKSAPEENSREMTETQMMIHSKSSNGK
tim23-1 inh: inhibits growth of tim23-1 mutant yeast; S. cerevisiae tim23-1 growth, BacTiter-Glo luminescence, 24 h; inhibition, % at 20 µM; actives 1.3% (n = 330,000);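 active means growth inhibition of the mutant yeast at or above 50%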;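 further: temperature-sensitive mutant grown at 25 °C; plate controls were DMSO-treated mutant yeast for no effect and medium wells lacking yeast for full effect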
TIM10 inh: growth inhibitors of TIM10 yeast strain; actives 1.4% (n = 330,000); inhibition, % at 10 µM; S. cerevisiae TIM10 strain growth, BacTiter-Glo luminescence, 24 h; AID 463195;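 active means inhibition of 40% or more at the single tested concentration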;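 further: wild-type TIM10 isogenic control strain grown at permissive 25 °C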
SKKanGAS inh: SKKanGAS growth inhibition; actives 1.3% (n = 300,000); S. pyogenes SKKanGAS, kanamycin growth, BacTiter-Glo, 6 h; AID 1662; inhibition, % at 7.5 µM;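 active means mean replicate score, as percent of positive control median, at least 50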;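 further: strain carries kanamycin resistance gene driven by streptokinase promoter and grows in 40 µg/ml kanamycin; loss of luminescence reflects streptokinase promoter inhibition or plain growth inhibition; 0% = median of DMSO wells and 100% = positive control at its reference dose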
tim10-1 inh: inhibits growth of tim10-1 mutant yeast. S. cerevisiae tim10-1 ts strain growth, BacTiter-Glo, 24 h. inhibition, % at 20 µM. actives 2.2% (n = 330,000);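 active means inhibition of at least 40%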;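 further: mutant grown at 25 °C; 0% = DMSO wells with yeast and 100% = wells holding no yeast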
PfHsp90 set2: growth inhibition of yeast expressing Plasmodium Hsp90; S. cerevisiae expressing PfHsp90, BacTiter-Glo ATP, 48 h; yeast lacking PDR1 and PDR3 efflux regulators; inhibition, % at 9.4 µM; actives 0.32% (n = 310,000); AID 504621;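 active means every replicate shows inhibition above about 80%, whatever the replicate mean, limit read from the data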;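 further: 0% = DMSO neutral controls and 100% = 20 µM radicicol positive controls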
Starred values were filed as active, the others as inactive; nt = no result shown. A selection: hits, their analogues and other compounds. The true share with any hit is near 4.7%.

SMILES	EBI2 block	tim23-1 inh	TIM10 inh	SKKanGAS inh	tim10-1 inh	PfHsp90 set2
COC(=O)c1ccc(CN(c2ccc(C(=O)O)c(O)c2)S(=O)(=O)c2ccc(Cl)c([N+](=O)[O-])c2)cc1	0	nt	nt	55*	nt	-18
COc1ccc([C@@H]2C[C@H]3[C@@H](CN2S(=O)(=O)c2ccccc2)C(=O)C[C@@H](c2cccc4ccccc24)N3S(=O)(=O)c2ccc(C)cc2)cc1	4	nt	nt	nt	nt	nt
COc1ccc(O)c(C(=O)CC(=O)c2ccccc2C)c1	-3	22	5	60*	-44	-15
COc1ccc(-c2n[nH]c(C(F)(F)F)c2-c2cc3ccccc3o2)c(O)c1	4	-127	17	99*	16	73
COc1cc2nc(NC(=O)c3ccccc3)sc(=O)c2cc1OC	7	5	3	3	16	9
Oc1ccc(F)c2cccnc12	4	-4	8	-17	0	27
CCn1c(=O)n(CC)c2cc(N3CCCC3)c(NC(=O)c3ccccc3OC)cc21	14	46	9	12	-26	-31
Cc1cc(NC2CCCCC2)nc(-c2ccccc2O)n1	-21	28	27	-8	37	-14
CCCCCn1c(N2CCC(Cc3ccccc3)CC2)nc2c1c(=O)[nH]c(=O)n2C	34	26	-92	93*	12	-99
O=C(O)c1ccc(N/N=C/c2ccc(OC(=O)c3ccccc3Cl)cc2)cc1	-1	3	3	63*	-14	4
Cc1ccccc1OCC(=O)NNC(=O)CSc1nc(N)cc(N)n1	38	14	-11	-1	-12	-29
O=C(NCc1ccccn1)C(C(=O)c1ccc(F)cc1)n1ccccc1=O (stereo not drawn)	-3	1	3	-2	13	nt
Cc1cc(NC(=O)CSc2nnc(C(F)(F)F)n2C)no1	-11	15	6	nt	10	4
CC(=O)Nc1ccc(C(=O)CN2C(=O)CSC2=O)cc1	12	7	-11	2	3	-19
O=C(N/N=C/c1ccc2c(c1)OCO2)c1cc2ccccc2o1	0	-2	-1	-10	-3	4
COc1ccccc1C(=O)NNC(=S)NC(=O)c1cc(OC)c(OC)c(OC)c1	4	-32	13	80*	9	-18
C#CCN(Cc1ccccc1)S(=O)(=O)C=C	nt	18	16	nt	11	nt
Cc1ccc(C(=O)CC(=O)COc2ccc(Cl)cc2C)cc1	0	1	20	101*	15	-15
Oc1ccc(Br)cc1/C=N/NC(=S)NCCc1ccccc1	-13	26	35	90*	29	13
CCCOc1cc(N)ccc1C(=O)OCCN(CC)CC	1	-10	1	nt	-11	-7
CNc1nc2sc3c(c2c(=O)n1C)CC(C)(C)SC3	-4	8	26	-12	32	-5
O=C(CSc1nc2ccccc2o1)Nc1ccccc1N1CCOCC1	3	36	11	-1	23	-42
O=S(=O)(c1ccc(F)cc1)c1nc(-c2ccccc2)oc1N1CCOCC1	-2	27	3	54*	28	4
Cc1cc(C)n(-c2nc(N(c3ccccc3)c3ccccc3)nc(-n3nc(C)cc3C)n2)n1	-86	12	25	108*	12	nt
COc1ccc(/C=C2/C(=O)N(Cc3ccccc3)N=C2C)cc1	-7	29	12	-9	20	18
SMILES	EBI2 block	tim23-1 inh	TIM10 inh	SKKanGAS inh	tim10-1 inh	PfHsp90 set2
COc1ccc(OCc2cc(C(=O)O)c(C)o2)cc1	nt	4	-21	-5	-5	nt
CC[C@@H](C)[C@H](CN[C@H](CNC)C(C)C)NC[C@@H](C)c1ccc(CC(C)C)cc1	-19	2	14	64*	15	9
CCCCC(CC)Cn1c(O)c(/C=C2\C=NN=C2c2ccccc2)sc1=S (stereo not drawn)	16	1	3	-3	8	-9
CC(=O)N1c2ccc(S(=O)(=O)N3CCC(C(=O)Nc4cc(C)ccn4)CC3)cc2CC1C (stereo not drawn)	6	-4	6	52*	-10	29
COCCn1c(N)c(C(=O)Nc2sc3c(c2C(=O)OC)CCCC3)c2nc3ccccc3nc21	11	18	13	58*	11	-17
CCCn1c(=O)[nH]c(=O)c2c1nc(-c1cc([N+](=O)[O-])ccc1Cl)n2CCOC	4	-3	6	1	8	10
COc1ccc(NC(=O)Cn2c3ccc(OC)cc3c3nc4n(c(=O)c32)CCS4)cc1	-5	-17	0	-2	-2	-7
